This note sets out measurements from PubChem BioAssay (NCATS).

Results filed as inconclusive are left out. The source made the active and inactive calls. Calls follow the shape of the dose curve; as a rule, active = well fitted cell-killing curve with a large enough effect; inconclusive = small, poorly fitted or top-dose-only effect; inactive = flat fitted curve, though single readings scatter. Square brackets hold non-standard residues; d marks the D form. Peptide text beside a SMILES is read from it. ξ: configuration not given here. ξL = CC(C)CC(N)C(=O)O
% is scaled to controls: 0 for no effect and ±100 for the full control effect; potency is read from the fitted curve at half-maximal effect.

This assay is described as follows: SDT Cancer Cell Toxicity qHTS against the NCATS CANVASS Library (AID 1347365). Also: nearly all actives have a fitted effect of over 60% in size. The conditions noted are these: SDT dog glioma viability, ATP luminescence, 72 h; series mostly up to 46.1 µM; activity change, negative = cytotoxicity: at the top concentration. From the text:
Natural products and their derivatives continue to be wellsprings of nascent therapeutic potential. However, many laboratories have limited resources for biological evaluation, leaving their previously isolated or synthesized compounds largely or completely untested. To address this issue, the Canvass library of natural products was assembled (https://tripod.nih.gov/canvass), in collaboration with academic and industry researchers, for quantitative high-throughput screening (qHTS) across a diverse set of cell-based and biochemical assays. The pure (>85% purity by liquid chromatography/mass spectrometry [LC/MS]) Canvass library of 346 natural products were submitted by 45 academic laboratories and companies around the world. We collected pure natural products to circumvent deconvolution and structure elucidation due to time and resource limitations. The library was formatted into 1536-well plates and evaluated in 50 qHTS (in an 11-pnt concentration series) bioassays with broad scope of disease-relevant mechanisms. The resulting data set from 50 different assays was then systematically analyzed to identify overall trends and specific natural products with interesting biological activities. Reported herein are the results of each individual qHTS and their corresponding assay protocol. This assay uses ATP (luminescence) content to measure the cytotoxiciy of compounds on SDT dog glioma cancer cell line. National Center for Advancing Translational Sciences (NCATS), Rockville, MD National Institute of Health (NIH), Bethesda, Maryland
Cancer Cell Toxicity qHTS protocol: for cell lines G06, J3T, and SDT. 1. In a 1536 well, tissue culture treated white solid bottom plates (Corning 7494), 5 uL of SDT cell solution (final concentration of 500 cells / well) was dispensed using the Multidrop Combi dispenser (Thermo Fisher Scientific) into columns 2, 3, 5-48. 2. Control and Compounds were pin transferred (~23 nL volume) to the assay plates via Wako Pin-tool (Wako Automation, Richmond VA) equipped with a 1536 pin head. The compounds were transferred to columns 5-48 resulting in a final concentration ranging from 0.17 nM to 103 uM. Dose response titration of Bortezomib was pin transferred into column 2 (1mM; 1:2 dilution; 16 points) resulting to a final concentration range of 0.1 nM - 4.6 uM. 3. The assay plates were further incubated in the at 37C, 5% CO2, 95% Rh for 72 hr. 4. After incubation, 3 uL of CellTiterGlo reagent (Promega) was added to the assay plates (column 1-48, rows 1-32) and centrifuged for 15 sec at 1000 rpm to remove bubbles. 5. Luminescence signal was acquired via the ViewLux plate reader (PerkinElmer) using a clear emission filter, 2 sec exposure, and 1x binning settings.
On the technique in general: Quantitative high-throughput screening tests each substance at several concentrations.
Consider `C/C=C1/C2=CCCN3C(=O)O[C@H]([C@H]1O)[C@H]23`, for which the “activity change, negative = cytotoxicity” value is -11.6% (inactive).
The same measure, in the same setting: then `CCC(C)=C1OC(=O)[C@H](C)[C@H](O)[C@H](Cc2cccnc2)NC(=O)C(NC(=O)c2ncccc2O)C(C)OC1=O` (stereo not given in full), with -14.6% (inactive); and `C[C@@]12C[C@@H](C[C@@H]3C(=O)O[C@@H](c4ccoc4)[C@H](OC(=O)c4ccccc4)[C@@H]31)OC2=O`, with -2.36% (inactive).
Turning to `C=C(C)C(=O)O[C@H]1C[C@@]2(C)OC(=CC2=O)/C(C)=C\[C@H]2OC(=O)C(=C)[C@H]12`, the Potency is 1.66 µM (active).
As to `C[C@H]1C=C[C@H]2CCCC[C@@H]2[C@H]1C(=O)[C@H]1CC2=C(C(=O)O)CCN2C1=O`, the “activity change, negative = cytotoxicity” value was -6.6% (inactive).
For `C/C(=C\[C@H](C)C(=O)/C=C/CC1CC(=O)NC(=O)C1)[C@@H]1OC(=O)/C=C/CC/C=C/C[C@@H](O)[C@@H]1C`, the Potency was 0.662 µM (active).
For the molecule `C/C(=C\[C@H](C)C(=O)C[C@H](O)CC1CC(=O)NC(=O)C1)[C@@H]1OC(=O)CCCC/C=C/[C@@H](O)C[C@@H]1C`, the Potency was 2.35 µM (active).
On to `CC[C@@H](C)[C@H]1NC(=O)C(CC(C)C)NC(=O)[C@@H](CC(C)C)NC(=O)[C@H](Cc2c[nH]c3ccccc23)NC(=O)CNC(=O)[C@@H](CC(N)=O)NC1=O` (stereo partly drawn) (cyclo(GW[dL][ξL][dI][dN])), for which the Potency is 16.6 µM (active).
As to `C[C@@]12CCC[C@@](C)(C(=O)O)[C@H]1C[C@@H](O)[C@@]13C[C@@H](CC[C@@H]21)[C@](C)(O)C3`, the “activity change, negative = cytotoxicity” value was 4.01% (inactive).
As to `O=C1CC(c2ccc(O)cc2)Oc2ccccc21` (stereo not given), the Potency was 20.9 µM (active).
In the case of `COc1ccc(-c2oc3cc(OC)cc(OC)c3c(=O)c2O)cc1`, the Potency is 10.5 µM (active).
For `C=C1[C@@]2(C)CC3C4(C)CCC(O)C(C)(C)C4CCC3(C)[C@]1(C(=O)OC)C(=O)C(C)(O)C2=O` (stereo not given in full), the “activity change, negative = cytotoxicity” value was -6.34% (inactive).
As for `CC(=O)O[C@H]1c2ccccc2-c2c3c(cc4c2[C@@H]1N(C(C)=O)CC4)OCO3`, the “activity change, negative = cytotoxicity” value is -18.6% (inactive).
As to `C/C=C/C(=O)C1(O)CC2CC(C(=O)O)CC(C)C2C1C1=C2C(=O)NC(=O)C2=C(CCCCC)C(C)O1` (stereo not given), the Potency is 16.6 µM (active).
On the same count and under the same terms, then `C/C=C/c1cc2c(c(=O)o1)C(=O)[C@@H](O)[C@H](C)O2`, with 10.5 µM (active).
`C=C[C@@]1(C)CC[C@@H]([C@H](C)C(C)=O)O1`: the “activity change, negative = cytotoxicity” value is -2.31% (inactive).
Consider `C=CC(CCCCC)C1C(=O)NC(=O)C1C(=O)C1C2C(C)CC(C(=O)O)CC2CC1(O)C(=O)/C=C/C` (stereo not given), for which the “activity change, negative = cytotoxicity” value is -1.7% (inactive).
On the same count and under the same terms, then `C=C[C@](Cl)(CBr)CCC=C(C)C`, with -19% (inactive); and `C/C=C(/C)c1cc(O)c(C)c2c1Oc1cc(O)cc(C)c1C(=O)O2`, with 9.65% (inactive).
Regarding `CC1=C[C@H]2[C@H]3C(=O)C(c4ccc(O)cc4)=C[C@@]3(c3ccc(O)cc3)[C@@H]1C(=O)[C@]2(C)O`, the Potency was 0.209 µM (active).
Same read-out and setting: then `COc1cc(C2C3=C(Cc4cc5c(cc42)OCO5)C(=O)OC3)cc(OC)c1OC` (stereo not given), with 0.118 µM (active).
As for `CC(C)[C@]12CC[C@@]3(C)[C@H](C)CC[C@H](O)[C@@]3(CC1)c1cc3c(cc12)[nH]c1ccccc13`, the “activity change, negative = cytotoxicity” value was -0.456% (inactive).
In the case of `CC(=O)Oc1cc2c(c(OC(C)=O)c1C1CCc3cc(Cl)c(Cl)n31)C(=O)n1c-2cc(Cl)c1Cl` (stereo not given), the Potency is 10.5 µM (active).
In the case of `COc1cc2ccc(=O)oc2c(O)c1O[C@@H]1O[C@H](CO)[C@@H](O)[C@H](O)[C@H]1O`, the “activity change, negative = cytotoxicity” value was -21.6% [at 27.5 µM] (inactive).
Regarding `C[C@@]12CCC[C@@](C)(C(=O)O)[C@H]1CC[C@@]13C[C@@H](CC[C@H]12)[C@](C)(O)C3`, the “activity change, negative = cytotoxicity” value was -1.43% (inactive).
As to `Oc1ccc(C2Oc3cc(O)c4c(c3[C@@H]2c2cc(O)cc(O)c2)[C@H]2C(c3ccc(O)cc3)c3c(O)cc5c(c3[C@H]2C4c2ccc(O)cc2)[C@H](c2cc(O)cc(O)c2)C(c2ccc(O)cc2)O5)cc1` (stereo not given in full), the Potency is 9.35 µM (active).
As to `[C-]#[N+][C@@]12C(=O)[C@@H]3[C@@H](O[C@@]4(C(=O)N(C)c5cccc1c54)C3(C)C)C(=O)[C@@]2(C)C=C`, the “activity change, negative = cytotoxicity” value is 13.7% (inactive).
Take `C[C@H](CCC(O)C(C)(O)CO)[C@@]1(O)CC[C@@]2(C)C3=C(CC[C@@]21C)[C@@]1(C)CCC(OC(=O)CCC(=O)O)C(C)(C)[C@@H]1CC3` (stereo not given in full): the “activity change, negative = cytotoxicity” value was -3.55% (inactive).
On to `O[C@H]1C=C2[C@H]3CN(Cc4cc5c(cc43)OCO5)[C@H]2C[C@@H]1O`, for which the Potency is 7.43 µM (active).
The same measure, in the same setting: as for `C/C1=C/[C@@H](C)[C@H](O)C/C=C/CC/C=C/C(=O)O[C@@H]1[C@H](C)C(=O)CCCC1CC(=O)NC(=O)C1`, the figure is 5.26 µM (active); as for `CCC(=O)CCCCC[C@@H]1NC(=O)[C@H]2CCCCN2C(=O)[C@H](C(C)C)NC(=O)[C@H](Cc2cn(OC)c3ccccc23)NC1=O`, 7.43 µM (active).
On the same count and under the same terms, as for `C/C(=C\[C@H](C)C(=O)CCCC1CC(=O)NC(=O)C1)[C@@H]1OC(=O)/C=C/CC/C=C/[C@H](O)[C@@H](O)[C@@H]1C`, the figure is 0.264 µM (active); as for `Cc1occ2c1C(=O)c1c(cc(O)c(O)c1O)C2=O`, 1.05 µM (active).
Regarding `C=C1C[C@]23C=CC(=O)[C@@](C)(CCCC(C)C(=O)N[C@@H](CO)C(=O)O)[C@@H]2C[C@@H]1CC3` (stereo not given in full), the “activity change, negative = cytotoxicity” value was 7.37% (inactive).
On to `C[C@]12CCC[C@](C)(C(=O)O)[C@@H]1CC[C@@]1(C)c3cocc3CC[C@H]21`, for which the “activity change, negative = cytotoxicity” value was -14.5% (inactive).
The same measure, in the same setting: then `CC(C)C[C@@H]1c2c(O)c(C=O)c(O)c(C=O)c2O[C@]2(C)C=C[C@@H](C(C)C)C[C@H]12`, with -4.26% (inactive).
In the case of `C=C1C[C@H]2O[C@@H]3[C@@H]4[C@H](CC[C@@](C)(O)[C@@H]42)[C@H](C)COC3(C)[C@@H](OC(=O)CCCCCCC)CC1=O` (stereo not given in full), the Potency is 23.5 µM (active).
For the molecule `O=c1cc(-c2ccc(O)cc2)oc2cc(O)c([C@@H]3OC(CO)[C@H](O)[C@@H](O)[C@H]3O)c(O)c12` (stereo not given in full), the “activity change, negative = cytotoxicity” value was 4.53% (inactive).
On to `O[C@H]1c2ccccc2-c2c3c(cc4c2[C@@H]1NCC4)OCO3`, for which the Potency is 18.7 µM (active).
For `C/C(=C\[C@H](C)C(=O)C[C@H](O)CC1CC(=O)NC(=O)C1)[C@@H]1OC(=O)CCCC/C=C/C[C@@H](O)[C@@H]1C`, the Potency is 1.66 µM (active).
